Autophagy HCS: modulators of autophagy. MEF GFP-LC3 puncta imaging; test concentration mostly 10 µM. calls only at 10 µM (by protocol). 0.98% of 190,000 active;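 active = percentage of spot-positive cells more than 3 SD above its plate mean, without a fluorescence outlier flag or 80% toxicity; inconclusive = no clear call, values can overlap the other calls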;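 note: spot-positive cell cutoff set from DMSO-treated cells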
Ins promoter up: MIN6 insulin promoter up-regulation; MIN6 insulin promoter-GFP reporter, high-content imaging; stronger effect = higher value; z-score at 5 µM; 0.3% of 190,000 active;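 active = z-score above 3 at 5 µM with at least 500 cells counted in the well; inconclusive = wells under 500 cells, flagged as cytotoxic or low count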
L major viab: reduces viability of Leishmania major promastigotes | resazurin fluorescence viability | inhibition, % at 10 µM | 9% of 200,000 active | AID 1063; in the data active = inhibition above about 50%;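 note: promastigotes grown with compound for 44 hours at 28 °C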
WT yeast gro inh: growth inhibition of WT yeast, mitochondrial fusion screen | mitochondrial fusion phenotypic screen, WT strain | inhibition, % at 10 µM | 2.1% of 190,000 active; in the data active = inhibition above about 58%; tested in S. cerevisiae
Insulin prom inh: TRM-6 insulin promoter activity inhibition | inhibition, % at 2 µM | AID 1273 | TRM-6 cells (human fetal islet line), insulin promoter-eGFP reporter, imaging; reporter expression induced with tamoxifen | 0.9% of 130,000 active;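 active = inhibition above the mean plus 3 SD, with well images judged a real hit on visual review, cut at about 60% in these data, passing the limit was not always enough; inconclusive = inhibition over the cutoff but images rejected on review; inactive = inhibition not above the cutoff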
* hit, by the source's call; i = inactive; ? = inconclusive; . = no result shown; + = active, no number. Hits are enriched below; roughly 11% of the tested compounds scored in any of these assays.

SMILES	Autophagy HCS	Ins promoter up	L major viab	WT yeast gro inh	Insulin prom inh
CC(C)N(Cc1ccco1)/N=C/c1c(O)n(Cc2ccccc2)c(=O)[nH]c1=O	.	0.25	.	.	.
O=C(c1ccc(Cl)cc1)C1CCCN(Cc2cccc3cccnc23)C1 (stereo not given)	i	-0.25	83*	12	.
Cc1ccsc1C(=O)C1CCCN(Cc2cccc(-n3cccn3)c2)C1 (stereo not given)	i	-1	58*	12	.
Cc1ccc(N/N=C/c2c(O)n(-c3ccccc3)c(=O)[nH]c2=O)cc1	i	-0.7	92*	52	0
CC(C)CCn1c(N)c(C(=O)OCC2CCCO2)c2nc3ccccc3nc21 (stereo not given)	i	-0.88	54*	10	.
CCOP(=O)(OCC)/C(C#N)=C/c1ccoc1	.	-0.19	.	.	.
COc1ccccc1CCNC1CCC(C)CC1 (stereo not given)	i	-0.66	77*	-1	.
CC(=O)N(C1=NCCCS1)c1ccc(Cl)cc1	i	0.78	96*	-11	20
CC1(C)CC(CCNCc2ccc3c(c2)OCO3)(Cc2ccccc2)CCO1 (stereo not given)	i	.	89*	16	.
CCOC(=O)C(NC(=O)CCl)(Nc1ccc(C(O)(C(=O)OCC)C(F)(F)F)cc1)C(F)(F)F (stereo not given)	i	-0.09	6	7	-40
CC(C)C12CN3CCN(CC(C3)C1O)C2 (stereo not given)	i	-1.1	3	59*	-305
O=C(Nc1nc(-c2ccccc2)c(-c2ccccc2)s1)c1ccc(S(=O)(=O)N(CCCl)CCCl)cc1	i	0.22	74*	-11	-31
CSc1ccc(C(=O)C2CCCN(CCCn3cccn3)C2)cc1 (stereo not given)	i	0.01	86*	1	.
CN(C)C(=O)Oc1ccc(Br)c2ccccc12	i	0.63	7	-3	-65
CN1C(=O)C(=Cc2ccccc2OCc2ccccc2Cl)C(=O)N(C)C1=O	i	1	66*	-22	.
CCOP(=O)(OCC)C(NC(=O)C(C)C)C(Cl)(Cl)Cl (stereo not given)	i	-1.3	-3	4	11
CN(C)c1ccc(/C=C/c2cc[n+](C)c3ccccc23)cc1	i	?	100*	78*	.
CN1C(=O)C(=Cc2ccccc2OCc2ccc(C(=O)O)cc2)C(=O)N(C)C1=O	i	.	-9	-16	5
CCOC(=O)c1c(NC(NC(=O)CF)C(Cl)(Cl)Cl)sc2c1CCCC2 (stereo not given)	i	-0.15	6	69*	.
CSc1ccc(C(=O)C2CCCN(Cc3cnc(SC)nc3)C2)cc1 (stereo not given)	i	.	94*	34	.
CCCCn1c(NC(=O)c2ccco2)c(C(=O)OCC)c2nc3ccccc3nc21	i	-0.19	76*	-21	.
Cc1nnc2n1-c1ccc(Br)cc1C(c1ccccc1Cl)=NC2	i	0.25	32	22	6
CCn1ccnc1CN1CCCC(C(=O)c2ccc(SC)cc2)C1 (stereo not given)	i	-0.52	9	14	.
CCC(CC)C(=O)NC1CCSC1=O (stereo not given)	i	0.65	-5	11	11
Fc1cccc(F)c1-c1nc(-c2ccc(Cl)cc2)no1	.	0.38	.	.	.
SMILES	Autophagy HCS	Ins promoter up	L major viab	WT yeast gro inh	Insulin prom inh
Cc1nn(Cc2ccc(Cl)cc2Cl)c(Cl)c1C(=O)NC1CCCc2ccccc21 (stereo not given)	i	0.9	5	12	-60
O=P(/C(=N/O)N1CCOCC1)(N1CCOCC1)N1CCOCC1	i	-0.39	-3	10	-7
Cc1c(C(c2ccc(Br)cc2)c2c(O)c3ccccc3oc2=O)c(=O)n(-c2ccccc2)n1C (stereo not given)	i	-0.12	0	18	47
O=[N+]([O-])c1cc(S(=O)(=O)c2ccc(O)c([N+](=O)[O-])c2)ccc1O	i	-0.08	20	5	-8
Cc1ccc(-n2c(O)c(/C=C/C=Nc3ccccc3)c(=O)[nH]c2=O)cc1	i	-0.09	-5	-3	-8
CCCCn1c(N)c(C(=O)OCC2CCCO2)c2nc3ccccc3nc21 (stereo not given)	i	0.64	100*	5	-94
CCn1c(C(=O)N2CCC(C(=O)N3CCC4(CC3)OCCO4)CC2)cc2sccc21	i	-1.9	-7	6	.
CCOC(=O)N(C)c1ccc(C(O)(C(=O)OCC)C(F)(F)F)cc1 (stereo not given)	i	-0.09	99*	-3	57
O=Cc1cn(CCCOc2ccccc2)c2ccccc12	i	0.17	66*	3	7
O=C(C1CCC(=O)N1Cc1ccccc1Cl)N1CCC2(CC1)OCCO2 (stereo not given)	i	.	-4	.	-23
CN1CCc2nc(SCc3ccccc3Br)c(C#N)cc2C1	i	-0.8	65*	56	.
S=C1NC2(CCCCC2)NC12CCCCC2	.	0.22	.	.	.
N[C@@H](Cc1c[nH]c2ccccc12)c1nnc(SCc2ccccc2)o1	i	-0.44	9	10	9
CCOC(=O)N(CC)c1ccc(C(O)(C(=O)OCC)C(F)(F)F)cc1 (stereo not given)	i	-0.02	98*	-6	-93
CCOC(=O)C(O)(c1ccc(N(CC)C(=O)OC)cc1)C(F)(F)F (stereo not given)	i	1.4	98*	-7	-31
COc1cccc(CNC2CN3CCC2CC3)c1OC (stereo not given)	i	0.24	-2	-3	-34
CCC(=NCCN1CCCCC1)c1c(O)n(C)c(=O)n(C)c1=O	+	0.23	-7	-6	-367
O=P(NCc1ccccc1)(Oc1ccccc1)Oc1ccccc1	i	0.09	7	9	.
O=C(c1ccc(Cl)cc1)C1CCCN(Cc2cccc3ncccc23)C1 (stereo not given)	i	-0.49	81*	19	.
Cc1cc(Cl)ccc1C(=O)C1CCCN(Cc2ccon2)C1 (stereo not given)	i	-0.16	48	8	.
C/C(=N\NC(=S)Nc1ccccc1)c1c(O)n(C)c(=O)n(C)c1=O	+	0.17	-10	-4	0
CN1C(=O)N(C)C(=O)C2(Cc3c(nc4ccccn4c3=O)N3CCc4ccccc4C32)C1=O (stereo not given)	i	0.48	70*	12	.
CSc1ccc(C(=O)C2CCCN(C)C2)cc1 (stereo not given)	i	-0.45	72*	5	.
N[C@@H](Cc1c[nH]c2ccccc12)c1nnc(SCc2ccc(Cl)cc2)o1	i	0.14	0	62*	-27
Cc1cccc(CN2CCCC(C(=O)c3ccc4c(c3)OCO4)C2)n1 (stereo not given)	i	-0.16	31	-3	-11
Cc1nn(Cc2ccccc2Cl)c(C)c1C(=O)OCC(=O)NC1CCCC(C)C1C (stereo not given)	i	-0.24	11	-9	-13
COc1ccccc1OCCCn1cc(C=O)c2ccccc21	i	0.77	4	24	.
O=C1CCN(C(=O)Cc2ccccc2[N+](=O)[O-])CC1	i	.	-3	-3	-27
Cc1c(C(c2ccc(Cl)cc2Cl)c2c(O)c3ccccc3oc2=O)c(=O)n(-c2ccccc2)n1C (stereo not given)	i	-0.1	-12	75*	47
COc1ccc(-c2cc(=Nc3ccccc3)c3cc(C)ccc3o2)cc1	i	0.1	32	56	40

Bioassay records as filed in PubChem BioAssay.
